The nature of assay [1]: resazurin metabolic signal in HepG2 cells – cell-based, resazurin fluorescence, 24 h, PK04 Diversity Set, profiling panel (AID 1172). Note: test concentration not given here. The conditions noted are these: HepG2 viability, higher = more signal. On the technique in general: Resazurin is reduced to fluorescent resorufin, in cell work by metabolically active cells.
The nature of assay [2]: budding yeast growth changes without added modifier – OD600, strain BY4716, 24 h, basal condition, primary screen (AID 1173). The conditions noted are these: S. cerevisiae BY4716 growth, OD600, 24 h; higher = more signal, called active from +8 up or from −8 down.
Assay [3] can be described thus: viability profiling in MM1S myeloma cells – cell-based, resazurin fluorescence, basal, 24 h, PK04 Diversity Set, profiling panel (AID 1174).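 Note: MM1S multiple myeloma cell line; test concentration not given here.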 The note with it: higher = more signal, called active from +8 up or from −8 down.
Assay [4] has as its target Dihydroorotate dehydrogenase (quinone), mitochondrial (Plasmodium falciparum (isolate 3D7)) (UniProt Q08210). The assay can be described thus: inhibition of P. falciparum DHODH – biochemical, C-terminal His tag, absorbance 600 nm, primary screen (AID 1175).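 Note: recombinant parasite enzyme with a five histidine tag at its C terminus; test concentration not given here.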 The conditions noted are these: PfDHODH enzyme, DCIP absorbance 600 nm; higher = more signal, called active from +8 up or from −8 down.

Assay [5] in a line: inhibition of PAO1 biofilm formation – strain PAO1, LB-PBS medium, absorbance 600 nm, primary screen (AID 1176). Note: test concentration not given here. The note with it: P. aeruginosa PAO1 growth/biofilm, A600, 12 h; higher = more signal.
Assay [6] is described as follows: growth modulation of vineyard yeast isolate – strain RM11-1a, OD600, basal, 24 h, primary screen (AID 1177).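 Note: cultures grown under basal conditions with no added stressor; test concentration not given here.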 The note with it: S. cerevisiae RM11-1a growth, OD600, 24 h; higher = more signal, called active from +8 up or from −8 down.
Assay [7] can be described thus: growth of efflux-deficient E. coli DRC39 – strain DRC39, OD650, 24 h, E. coli filamentation inducers, primary screen (AID 1178).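 Note: growth measured as culture turbidity by optical density at 650 nm; test concentration not given here.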 The note with it: E. coli DRC39 acrAB, higher = more signal, called active from +8 up or from −8 down.
Assay [8] in a line: growth of efflux-deficient E. coli DRC39 – strain DRC39, OD650, 48 h, E. coli filamentation inducers, primary screen (AID 1179).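 Note: screen aims at cell division blockers that make cells filament.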 The conditions noted are these: E. coli DRC39 delta-acrAB growth, higher = more signal, called active from +8 up or from −8 down.
The nature of assay [9]: viability profiling in RPMI8226 myeloma cells – cell-based, resazurin fluorescence, basal, 24 h, PK04 Diversity Set, profiling panel (AID 1180).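 Note: RPMI8826 multiple myeloma cell line at 5000 cells per well; test concentration not given here.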 The note with it: higher = more signal.
Assay [10] has as its target E3 ubiquitin-protein ligase XIAP (Homo sapiens) (UniProt P98170). The assay can be described thus: small molecules binding XIAP protein – biophysical, small-molecule microarray, fluorescence 635 nm, primary screen (AID 1181).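 Note: score merges 667 nm emission and signal to noise over triplicate slides.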 The conditions noted are these: higher = more signal.

The source made the active and inactive calls. Unless noted, the rule behind the calls is not given here.

Chain of Dihydroorotate dehydrogenase (quinone), mitochondrial (Plasmodium falciparum (isolate 3D7)) (Q08210 whole entry, looked up): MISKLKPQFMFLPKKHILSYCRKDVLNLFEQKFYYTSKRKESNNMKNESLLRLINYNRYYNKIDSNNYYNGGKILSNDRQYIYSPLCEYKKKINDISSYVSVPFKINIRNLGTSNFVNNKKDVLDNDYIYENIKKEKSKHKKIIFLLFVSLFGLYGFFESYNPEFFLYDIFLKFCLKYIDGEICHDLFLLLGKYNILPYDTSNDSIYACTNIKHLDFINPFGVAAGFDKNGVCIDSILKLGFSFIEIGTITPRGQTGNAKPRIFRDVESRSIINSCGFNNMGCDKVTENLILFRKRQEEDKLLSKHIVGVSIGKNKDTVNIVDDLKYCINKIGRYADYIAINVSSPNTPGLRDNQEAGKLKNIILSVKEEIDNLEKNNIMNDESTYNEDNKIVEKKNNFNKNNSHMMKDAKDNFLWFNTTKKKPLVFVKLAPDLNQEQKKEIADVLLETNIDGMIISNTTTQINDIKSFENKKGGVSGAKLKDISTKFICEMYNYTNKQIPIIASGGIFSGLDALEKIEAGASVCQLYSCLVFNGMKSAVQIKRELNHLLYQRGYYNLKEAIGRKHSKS
Chain of E3 ubiquitin-protein ligase XIAP (Homo sapiens) (P98170 whole entry, looked up): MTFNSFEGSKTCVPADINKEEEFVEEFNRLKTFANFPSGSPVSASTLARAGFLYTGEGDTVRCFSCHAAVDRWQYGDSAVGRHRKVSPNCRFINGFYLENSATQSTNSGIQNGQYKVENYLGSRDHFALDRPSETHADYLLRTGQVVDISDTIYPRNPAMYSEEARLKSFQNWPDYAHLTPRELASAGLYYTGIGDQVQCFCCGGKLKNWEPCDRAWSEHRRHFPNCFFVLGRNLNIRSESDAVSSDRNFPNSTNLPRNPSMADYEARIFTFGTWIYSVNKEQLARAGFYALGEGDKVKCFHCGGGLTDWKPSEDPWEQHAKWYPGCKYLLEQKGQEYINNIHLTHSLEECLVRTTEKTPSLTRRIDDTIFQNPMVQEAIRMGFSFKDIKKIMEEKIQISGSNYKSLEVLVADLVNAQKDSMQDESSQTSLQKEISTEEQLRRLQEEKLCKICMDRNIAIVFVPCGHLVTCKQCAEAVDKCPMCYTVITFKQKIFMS

As to `COC(=O)C1=C(C)[C@@H](O)[C@@H](C)[C@H](c2c(OC)c(OC)c(C)c(OC)c2OC)O1`, the z-score is -0.359 in assay [1]; -0.195 (inactive) in [2]; -0.46 (inactive) in assay [3]; 0.368 (inactive) in assay [5]; 0.0467 (inactive) in assay [6]; 0.0595 (inactive) in assay [7]. In addition, the z-score in [8] is -0.0569 (inactive); in assay [9] it was -0.529. Also, the composite z-score was -0.218 (inactive) in [4] and 0.0101 in assay [10].
For the compound `C[C@@H](c1ccccc1)N1C(=O)[C@H]2[C@H]3[C@H](O)[C@H](O)CC(=NNC(=O)OCc4ccccc4)[C@H]3CC[C@H]2C1=O`, the z-score was 0.2 in [1]; 0.976 (inactive) in assay [2]; -0.139 (inactive) in assay [3]; 0.413 (inactive) in assay [5]; 0.993 (inactive) in assay [6]; -0.327 (inactive) in assay [7]. In addition, the values for the z-score in [8] and in [9] were -0.462 (inactive) and 0.368, respectively. Further, the values for the composite z-score in [4] and in [10] were 0.749 (inactive) and -0.163, respectively.
In the case of `O=C(NN=C1C[C@@H](O)[C@@H](O)[C@@H]2[C@@H]3C(=O)N(c4ccc(F)cc4F)C(=O)[C@@H]3CC[C@@H]12)OCc1ccccc1`, the z-score was 0.801 in assay [1]; 0.207 (inactive) in [2]; 0.442 (inactive) in assay [3]; -1.09 (inactive) in [5]; 1.01 (inactive) in [6]; 0.502 (inactive) in assay [7]. Besides, the z-score is 0.873 (inactive) in [8] and 0.508 in assay [9]. The composite z-score in [4] was -0.192 (inactive); in assay [10], -0.27.
As to `O=C(NN=C1C[C@@H](O)[C@@H](O)[C@@H]2[C@@H]3C(=O)N(c4cccc(Oc5ccccc5)c4)C(=O)[C@@H]3CC[C@H]12)OCc1ccccc1`, the z-score was 0.615 in [1]; -0.841 (inactive) in assay [2]; -0.0525 (inactive) in assay [3]; -0.708 (inactive) in [5]; -0.474 (inactive) in [6]; 0.578 (inactive) in assay [7]. The figures for the z-score in assay [8] and in [9] were 0.514 (inactive) and 0.49, respectively. For the same compound, the composite z-score in assay [4] is 0.294 (inactive); in assay [10], -0.141.
On to `COCC1=C2[C@@H](CCc3ccccc3)OB(O)C[C@@H]2n2c(=O)n(-c3ccccc3)c(=O)n2C1`, for which the z-score in assay [1] is 0.0883; in [2] it was -1.24 (inactive); in [3], -0.177 (inactive); in assay [5], 0.248 (inactive); in [6], -0.352 (inactive); in assay [7] it was 0.969 (inactive). In addition, the z-score in [8] is 0.545 (inactive); in [9], 0.0549. The figures for the composite z-score in [4] and in assay [10] were 0.653 (inactive) and 0.698, respectively.
As for `c1ccc(C2NCCc3c2[nH]c2ccccc32)cc1` (stereo not given), the z-score in [1] is 0.278; in [2], -2.91 (inactive); in assay [3], -0.104 (inactive); in assay [5] it was 0.107 (inactive); in [6], -0.104 (inactive); in [7], -0.832 (inactive). Further, the z-score is -1.79 (inactive) in assay [8] and -0.326 in assay [9]. The composite z-score in assay [4] was -11 (active); in assay [10], 0.0043.
For `CCOC(=O)CCN1C(=O)[C@H]2[C@H]3[C@H](O)[C@H](O)CC(=NOC[C@@H](O)COCc4ccco4)[C@@H]3CC[C@H]2C1=O`, the z-score was -0.454 in assay [1]; 0.846 (inactive) in assay [2]; -1.27 (inactive) in [3]; -0.0121 (inactive) in assay [5]; 0.176 (inactive) in assay [6]; -0.153 (inactive) in assay [7]. The values for the z-score in assay [8] and in assay [9] were 0.324 (inactive) and -0.8, respectively. For the same compound, the values for the composite z-score in assay [4] and in assay [10] were 0.318 (inactive) and -0.124, respectively.
As to `Cc1ccc(S(=O)(=O)N[C@@H]2COC(=O)[C@H](C)COC(=O)CC=C[C@H]2C)cc1`, the z-score in assay [1] was 0.285; in assay [2], 0.773 (inactive); in assay [3] it was 0.222 (inactive); in assay [5], -0.601 (inactive); in [6], 1.3 (inactive); in assay [7] it was -0.0401 (inactive). The z-score in [8] was -1.2 (inactive); in assay [9] it was 0.242. Also, the composite z-score was 0.576 (inactive) in assay [4] and -0.13 in [10].
As for `COC(=O)C1=C(C)N(Cc2ccccc2)[C@]23O[C@](C(=O)OC)(C(=O)N2[C@@H]1c1ccccc1)[C@H]1CCOC(=O)[C@H]13`, the z-score in assay [1] was 0.338; in [2], 0.424 (inactive); in [3] it was 0.444 (inactive); in assay [5], -0.765 (inactive); in assay [6], 1.55 (inactive); in assay [7] it was 0.0676 (inactive). Further, the z-score in assay [8] was -0.164 (inactive); in [9], 0.732. Moreover, the composite z-score in assay [4] is 1.01 (inactive); in [10] it was 0.0896.
As to `COCCNC(=O)OCC1CCCC2(CC(OC(=O)NCCc3ccc(F)cc3)CC(CCC(=O)N[C@@H](C)C(=O)OC)O2)O1` (stereo not given in full), the z-score is 0.864 in [1]; -0.183 (inactive) in assay [2]; 0.899 (inactive) in [3]; 0.262 (inactive) in [5]; 0.684 (inactive) in assay [6]; 0.963 (inactive) in assay [7]. Moreover, the figures for the z-score in assay [8] and in [9] were 1.16 (inactive) and 1.07, respectively. The values for the composite z-score in assay [4] and in assay [10] were -0.0746 (inactive) and -0.216, respectively.
With `CC(CCN1CCc2nc(-c3ccccc3)c(-c3ccccc3)cc2C1)=NOC(C)CN1CCCCc2nc(C)c(C)cc21` (stereo not given), the z-score in assay [1] is -0.0429; in assay [2], -2.52 (inactive); in assay [3], -1.07 (inactive); in [5], 0.347 (inactive); in assay [6], -0.609 (inactive); in [7], 0.789 (inactive). The z-score in [8] was -0.702 (inactive); in assay [9], -0.747. Further, the composite z-score is 0.187 (inactive) in assay [4] and -0.0651 in [10].
`O=C(CS)NCCCCCNC(=O)[C@H]1C[C@H]2C(=O)N3CCC[C@H]3C(=O)N2[C@H]1c1cccc(OCCO)c1`: the z-score was 0.0716 in assay [1]; -0.358 (inactive) in [2]; 0.85 (inactive) in assay [3]; -0.667 (inactive) in assay [5]; 0.18 (inactive) in [6]; -0.201 (inactive) in assay [7]. Further, the z-score in assay [8] is 0.36 (inactive); in [9], 0.472. The composite z-score in assay [4] is 0.274 (inactive); in assay [10], 0.0785.
Consider `COC(=O)[C@H](C)NC(=O)[C@@H](C)CO`, for which the z-score is -1.1 in assay [1]; -0.0616 (inactive) in assay [2]; -1.15 (inactive) in assay [3]; -0.351 (inactive) in assay [5]; 0.312 (inactive) in assay [6]; -1.45 (inactive) in assay [7]. Besides, the z-score in assay [8] was -0.489 (inactive); in assay [9], -0.855. Moreover, the composite z-score in assay [4] was 0.38 (inactive); in assay [10], -0.102.

The values above are taken from PubChem BioAssay.
